An excerpt weighted towards active compounds, which were near 19% of everything screened.
TDP1 cell CPT = DT40-hTDP1 cell growth loss with CPT | chicken DT40 Tdp1-/-;hTDP1 cells + 20 nM CPT, ATP luminescence, 48 h | 12% of 420,000 active | Potency, µM (doses to about 46.2 µM), inactives show top-dose activity change, negative = growth inhibition, most hits filed as inhibitors; note: potency is the fitted concentration of half-maximal effect; nearly all actives have a fitted effect of over 55% in size
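Chicken DT40 Tdp1-/- cells complemented with human TDP1, 400 cells/well, exposed to compounds plus 20 nM camptothecin for at least 48 h at 37 C; viability read as ATP content by CellTiter-Glo luminescence.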
DT40 TDP1 no CPT = qHTS for Inhibitors of human tyrosyl-DNA phosphodiesterase 1 (TDP1): qHTS in cells in absence of CPT; DT40 Tdp1-/- hTDP1 cells, no CPT, ATP luminescence, 48 h; Potency, µM (series often up to 46.2 µM), for the others: top-dose activity change, negative = growth inhibition, actives largely listed as inhibitors; 15% of 420,000 active; AID 686978, 2013; note: potency is the fitted concentration of half-maximal effect; nearly all actives have a fitted effect of over 55% in size
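DT40 Tdp1-/-;hTDP1 cells, no CPT (DMSO vehicle only), 400 cells/well; compounds pin-transferred; ≥48 hr, 37 °C; CellTiter-Glo 30 min RT dark, luminescence read.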
ELG1 repair inh = blocks ELG1-dependent DNA repair in HEK293T cells; 2.3% of 330,000 active; HEK293T ELG1-luciferase reporter, luminescence, 16 h; DNA damage induced by 5-fluorouridine; Potency, µM (highest dose often 46.1 µM), for inactives: top-dose activity change, negative = inhibition, most hits filed as inhibitors; note: potency is the fitted concentration of half-maximal effect; nearly all actives have a fitted effect of over 55% in size
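Step one: seed 2,000 cells per well. Step two: pin-transfer compound or DMSO alongside 5-fluorouridine. Step three: incubate 16 hr, 37 °C, 5% CO2. Step four: add ONE-Glo, wait 30 min, read luminescence.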
IL1B secr inh = inhibitors of inflammasome signaling (IL-1 beta secretion). AID 743279. THP-1 LPS/ATP IL-1B secretion, AlphaLISA, 16 h; hits give low values. 4.7% of 360,000 active. activity change, % at 57.5 µM; in the data active = activity change below about -50%; inconclusive = mostly about -30% to -49%
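THP-1 cells pretreated 1 hr with compounds (up to 57.5 uM final), then stimulated with LPS (250 ng/mL final) plus ATP (1.25 mM final); secreted IL-1B measured by AlphaLISA after 16 hr, decreased signal indicating inhibition.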
HT1080 IDH1KD tx = kills HT-1080 cells with IDH1 knockdown; HT-1080 IDH1 knockdown viability, ATP luminescence, 48 h; Potency, µM (top dose mostly 46.1 µM), inactives show at the highest dose activity, negative = toxicity, most hits filed as cytotoxic; 2% of 360,000 active; AID 686971;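 note: potency is the fitted concentration of half-maximal effect; 0% = DMSO wells and -100% = cell-free medium wells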
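Cytotoxicity counter-line: IDH1KD HT-1080, 48 h, CellTiter-Glo. Curves classed by r2, magnitude and activity.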
HT1080NT lethal = kills 2HG-producing HT-1080-NT fibrosarcoma cells | HT-1080-NT fibrosarcoma viability, CellTiter-Glo ATP luminescence, 48 h | 1.6% of 360,000 active | AID 686970 | Potency, µM (series often up to 46.1 µM), inactives show top-dose activity, negative = less viability, usual class: cytotoxic;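 note: NT is the 2HG producing partner of a matched IDH1 knockdown line; potency is the fitted concentration of half-maximal effect; 0% = DMSO-treated cells and -100% = media-only wells without cells; nearly all actives have a fitted effect of over 55% in size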
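HT-1080-NT fibrosarcoma cells (2HG-overproducing), 750 cells/well in RPMI with 5% FBS, dosed after 2 h and incubated 48 h at 37C. CellTiter-Glo luminescence normalized to DMSO and no-cell wells; concentration-response curves fitted and classed.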
* marks the source's active call; other numbers are inactive results; [ ] = dose if it differs, or a comment. Unless noted, calls come from the whole dose curve; as a rule, active = well fitted curve in the direction sought with a large enough effect; inconclusive = small, poorly fitted or top-dose-only effect, or another doubt; inactive = no such curve, though single readings can be large; an effect the other way counts as inactive or inconclusive. Unless noted, % is set by controls: 0 for no effect and ±100 for the full control effect.

CN(C)c1ccc(C(CNC(=O)c2cccs2)N(C)C)cc1 (centres undefined) was read as TDP1 cell CPT inconclusive, DT40 TDP1 no CPT inconclusive, ELG1 repair inh 0.0%, IL1B secr inh -8.8, HT1080 IDH1KD tx -5.4% and HT1080NT lethal -2.1%.
For O=C(c1cc(=O)[nH]c2ccccc12)N1CC=C(c2ccccc2)CC1 the results were TDP1 cell CPT inconclusive, DT40 TDP1 no CPT inconclusive, ELG1 repair inh inconclusive, IL1B secr inh -9.1, HT1080 IDH1KD tx -8.3% and HT1080NT lethal -1.1%.
`Cn1c(SCCOc2ccccc2F)nc2ccccc2c1=O` gave TDP1 cell CPT 18.4µM*, DT40 TDP1 no CPT 16.4µM*, ELG1 repair inh 1.3%, IL1B secr inh 9.6, HT1080 IDH1KD tx -5.8% and HT1080NT lethal -12.0%.
`COc1cc(Nc2nc3ccc(Cl)cc3nc2-n2nc(C)cc2C)cc(OC)c1` gave TDP1 cell CPT 0.2% and DT40 TDP1 no CPT 7.8%.
For O=[N+]([O-])c1cc([N+](=O)[O-])c(Oc2cncc(Cl)c2)cc1NC1CCCCCCC1 the results were TDP1 cell CPT 23.1µM*, DT40 TDP1 no CPT 14.6µM*, ELG1 repair inh inconclusive, IL1B secr inh 2.4, HT1080 IDH1KD tx 15.3% and HT1080NT lethal 14.1%.
`c1cncc(-c2ccc3ncnc(NC4CCNCC4)c3c2)c1` gave TDP1 cell CPT 5.7% and DT40 TDP1 no CPT 19.9%.
For Cc1ccc(NC(=O)C2CCN(S(=O)(=O)c3cccc4nsnc34)CC2)cc1 the results were TDP1 cell CPT -12.5% and DT40 TDP1 no CPT inconclusive.
For COC1CCN(Cc2c(C(=O)N3CCc4ccccc4C3)nc3ccc(Cl)cn23)CC1 the results were TDP1 cell CPT -29.1%, DT40 TDP1 no CPT -17.6%, ELG1 repair inh -14.3%, IL1B secr inh 3.2, HT1080 IDH1KD tx 10.8% and HT1080NT lethal 0.0%.
Screening CC(C)Sc1nc2c(cnn2-c2ccc(Cl)cc2)c(=O)[nH]1 returned TDP1 cell CPT -23.7%, DT40 TDP1 no CPT -16.5%, ELG1 repair inh 22.1%, IL1B secr inh 11.6, HT1080 IDH1KD tx 8.1% and HT1080NT lethal 6.1%.
`Cn1ccsc1=NC(=O)c1ccc(Cl)c([N+](=O)[O-])c1` gave TDP1 cell CPT -13.4%, DT40 TDP1 no CPT -26.4%, ELG1 repair inh inconclusive, IL1B secr inh 16.4, HT1080 IDH1KD tx 2.1% and HT1080NT lethal 13.9%.
COc1ccc(NC(=O)c2cccc(-n3c(C)ccc3C)c2)c(OC)c1 was read as TDP1 cell CPT inconclusive, DT40 TDP1 no CPT 25.9µM*, ELG1 repair inh 15.9%, IL1B secr inh -60.8*, HT1080 IDH1KD tx -25.6% and HT1080NT lethal -16.3%.
O=C(O)/C=C\C(=O)Nc1ccc(N2CCN(c3ccc(Cl)c(Cl)c3)CC2)cc1 was read as TDP1 cell CPT inconclusive, DT40 TDP1 no CPT inconclusive, ELG1 repair inh -8.5%, IL1B secr inh -71.1*, HT1080 IDH1KD tx -4.3% and HT1080NT lethal -18.4%.
O=[N+]([O-])c1ccc(Sc2nccn2Cc2ccccc2)c([N+](=O)[O-])c1 was read as TDP1 cell CPT 6.51µM*, DT40 TDP1 no CPT 5.8µM*, ELG1 repair inh -7.0%, IL1B secr inh -108.4*, HT1080 IDH1KD tx inconclusive and HT1080NT lethal -1.3%.
Screening Cc1nn(C)cc1/C=N/NC(=S)Nc1ccc(Cl)cc1Cl returned TDP1 cell CPT 0.517µM*, DT40 TDP1 no CPT inconclusive, ELG1 repair inh 4.7%, IL1B secr inh 27.2, HT1080 IDH1KD tx -12.0% and HT1080NT lethal -8.5%.
